From PubChem BioAssay AID1159580 (chemical genetic matrix, 2015)
The campaign covered roughly 5,500 compounds. About 2,000 (36%) were called active. Not shown: some 18% with an inconclusive outcome. Rule as the data show it: active = normalized growth mostly below about 0.91 (no sharp cut-off); inconclusive = no clear call, values can overlap the other calls; inactive = mostly above about 0.92. The list shows a part of the results.

Test: chemical genetic growth profiling, strain panel (AID 1159580);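 also: tested at 20 µM; growth read once vehicle control cultures reached saturation at 30 °C; 1 = growth at the plate median or of vehicle wells; lower values mean less growth of the strain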
Conditions: S. cerevisiae deletion strains, growth OD

Measured: normalized growth

CC[C@]12CCCN3CCc4c(n(c5ccccc45)C(=O)C1)[C@@H]32
inactive: locus YAL013W, strain DEP1, hits give low values 0.967 | locus YAL021C, strain ccr4, hits give low values 0.968 | locus YAL026C, strain drs2, hits give low values 1.04 | locus YAL030W, strain snc1, hits give low values 1.01 | locus YBL061C, strain skt5, hits give low values 1.01 | locus YBR009C, strain hhf1, hits give low values 1.01 | locus YBR021W, strain FUR4, hits give low values 1.07 | locus YBR023C, strain chs3, hits give low values 1 | locus YBR171W, strain sec66, hits give low values 0.999 | locus YBR229C, strain ROT2, hits give low values 1.02 | locus YBR231C, strain swc5, hits give low values 1.01 | locus YBR279W, strain paf1, hits give low values 1 | locus YCL011C, strain gbp2, hits give low values 1.01 | locus YCL016C, strain dcc1, hits give low values 0.983 | locus YCL029C, strain bik1, hits give low values 0.989 | locus YCL069W, strain vba3, hits give low values 1 | locus YCR088W, strain abp1, hits give low values 1.01 | locus YDL005C, strain med2, hits give low values 1 | locus YDL035C, strain GPR1, hits give low values 0.941 | locus YDL040C, strain nat1, hits give low values 1 | locus YDL074C, strain BRE1, hits give low values 0.9 | locus YDL101C, strain DUN1, hits give low values 0.977 | locus YDL134C, strain PPH21, hits give low values 0.951 | locus YDL185W, strain tfp1, hits give low values 0.953 | locus YDL192W, strain arf1, hits give low values 0.977 | locus YDR001C, strain nth1, hits give low values 0.998 | locus YDR069C, strain doa4, hits give low values 1.04 | locus YDR101C, strain arx1, hits give low values 0.98 | locus YDR137W, strain rgp1, hits give low values 1.15 | locus YDR150W, strain NUM1, hits give low values 0.988 | locus YDR159W, strain sac3, hits give low values 0.995 | locus YDR195W, strain ref2 1.01 | locus YDR297W, strain sur2, hits give low values 1.01 | locus YDR318W, strain mcm21, hits give low values 0.978 | locus YDR334W, strain swr1, hits give low values 1 | locus YDR335W, strain msn5, hits give low values 0.998 | locus YDR388W, hits give low values 0.993 | locus YDR392W, strain spt3, hits give low values 0.804 | locus YDR502C, strain sam2, hits give low values 0.984 | locus YEL003W, strain gim4, hits give low values 1 | locus YEL037C, strain rad23, hits give low values 0.993 | locus YEL061C, strain CIN8 (second series), hits give low values 1 | locus YEL061C, strain CIN8, hits give low values 0.992 | locus YER015W, strain faa2, hits give low values 0.997 | locus YER016W, strain bim1, hits give low values 0.999 | locus YER110C, hits give low values 0.975 | locus YER111C, strain swi4, hits give low values 0.998 | locus YER155C, strain BEM2 (second series), hits give low values 0.976 | locus YER155C, strain BEM2, hits give low values 1.01 | locus YER167W, strain BCK2, hits give low values 1 | locus YFR010W, strain ubp6, hits give low values 1.01 | locus YGL078C, strain dbp3, hits give low values 0.983 | locus YGL086W, strain mad1, hits give low values 0.992 | locus YGL167C, strain pmr1, hits give low values 0.98 | locus YGL173C, strain kem1, hits give low values 1.02 | locus YGL227W, strain vid30, hits give low values 1.01 | locus YGL240W, strain doc1, hits give low values 0.999 | locus YGL253W, strain hxk2, hits give low values 1.03 | locus YGR135W, strain pre9, hits give low values 0.97 | locus YGR252W, strain gcn5, hits give low values 1.03 | locus YHR013C, strain ard1, hits give low values 0.98 | locus YHR027C, strain rpn1, hits give low values 1 | locus YHR079C, strain IRE1 (second series), hits give low values 0.982 | locus YHR094C, strain hxt1, hits give low values 0.99 | locus YHR129C, strain ARP1, hits give low values 0.993 | locus YHR142W, strain chs7, hits give low values 1.01 | locus YHR200W, strain rpn10, hits give low values 0.981 | locus YIL066C, strain RNR3, hits give low values 0.987 | locus YIL073C, strain SPO22, hits give low values 0.692 | locus YIL125W, strain kgd1, hits give low values 0.989 | locus YIR030C, strain dcg1, hits give low values 0.978 | locus YJL092W, strain hpr5, hits give low values 0.997 | locus YJL095W, strain BCK1 (second series), hits give low values 0.996 | locus YJL095W, strain BCK1, hits give low values 0.956 | locus YJL115W, strain asf1, hits give low values 0.994 | locus YJL129C, strain trk1, hits give low values 1.01 | locus YJL134W, strain LCB3, hits give low values 0.993 | locus YJL154C, strain vps35, hits give low values 0.993 | locus YJL164C, strain tpk1, hits give low values 0.984 | locus YJL166W, strain qcr8, hits give low values 1.01 | locus YJL168C, strain set2, hits give low values 0.992
active: locus YDR162C, strain NBP2, hits give low values 0.552 | locus YGL248W, strain PDE1, hits give low values 0.857 | locus YHR030C, strain SLT2, hits give low values 0.885
